PubChem BioAssay AID2291 (The Scripps Research Institute Molecular Screening Center, 2010)
Screen size: about 16,000 compounds; about 75 (0.5%) were called active. What follows is part of a selection rich in actives, with near analogues and random picks from the rest. A number with no mark means an inactive call. Cut-off read from the data, not from the text of the source: active = inhibition above about 30%; inactive = the rest.

biological target: Protein phosphatase methylesterase 1 (Homo sapiens) (UniProt Q9Y570); assay: inhibitors of human PME-1 in Maybridge library (AID 2291); conditions: recombinant PME-1, FP-Rh probe fluorescence polarization; at 9 µM; hits give high values
Sequence (Q9Y570 whole entry, looked up): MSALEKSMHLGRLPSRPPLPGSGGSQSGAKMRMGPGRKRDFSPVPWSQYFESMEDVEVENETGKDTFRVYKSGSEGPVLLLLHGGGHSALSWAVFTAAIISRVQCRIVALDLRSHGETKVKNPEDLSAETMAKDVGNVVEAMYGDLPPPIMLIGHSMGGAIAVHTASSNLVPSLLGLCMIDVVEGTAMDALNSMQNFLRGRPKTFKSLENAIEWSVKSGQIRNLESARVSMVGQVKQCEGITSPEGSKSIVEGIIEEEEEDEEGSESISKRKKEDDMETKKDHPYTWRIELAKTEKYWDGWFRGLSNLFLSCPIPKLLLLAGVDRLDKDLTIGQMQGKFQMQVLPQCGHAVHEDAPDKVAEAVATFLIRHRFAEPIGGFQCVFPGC

Row | Structure (SMILES) | inhibition
1 | O=C(c1cc(-c2cccs2)on1)N1CCCCC1 | -4.77%
2 | COc1cc(CC/C(C)=N/O)ccc1O | 3.22%
3 | S=C(SCc1ncon1)N1CCSCC1 | -2.3%
4 | O=C(Sc1ccccc1)c1ccc(C(F)(F)F)cc1 | -0.43%
5 | NC(=O)c1cccc2c1OCCO2 | 6.89%
6 | COC(=O)c1cnc(Oc2ccc(N)cc2)cc1C(F)(F)F | 0.526%
7 | Cc1cc2c(cn1)C(=O)c1ccccc1-2 | 4.96%
8 | O=C(Nc1cc2ccccc2s1)N1CCN(Cc2c(F)cccc2Cl)CC1 | 0.279%
9 | O=C1CSC(=S)N1c1ccc(N2CCCCCC2)c(N2C(=O)CSC2=S)c1 | -4.27%
10 | CC1=NOC(=O)/C1=C\c1ccccc1 | 3.58%
11 | CC(=O)Nc1ccc(C)cc1N=Cc1ccncc1 | 2.67%
12 | COc1ccccc1C1CCN(c2ccc([N+](=O)[O-])cn2)CC1 | 3.68%
13 | CC1=CC(=O)C(CCC2=CC(=O)C(C)=CC2=O)=CC1=O | -5.46%
14 | CC(=O)OC1=CCC2C3CC[C@@]4(C)CC(OC(C)=O)CCC4(C)C3C(OC(C)=O)CC12C (stereo partly specified) | -6.54%
15 | O=C(CNC(=O)c1ccccc1F)c1ccc(Br)cc1 | -7.48%
16 | N#Cc1cn(C2CCCCC2)c(=O)[nH]c1=O | 6.75%
17 | Cc1ccc(NC(=S)C(C#N)C(=O)N2CCCC2)c(C)c1 (stereo unspecified) | -4.1%
18 | Cc1nnc(Sc2ccc([N+](=O)[O-])c(Sc3nnc(C)s3)n2)s1 | 5.33%
19 | Fc1cccc(Cl)c1CN1CCN(c2ncnc3scc(-c4cccs4)c23)CC1 | -3.44%
20 | O=C(NNC(=O)C1c2ccccc2Oc2ccccc21)c1cccc(F)c1 | 0.119%
21 | O=C(O)C1CC2CC1CCC2O (stereo unspecified) | 4.17%
22 | Oc1ccccc1C=Nc1ccc(F)cc1 | -4.6%
23 | Nc1nc(C23CC4CC(CC(C4)C2)C3)cs1 | 8.45%

Row | Structure (SMILES) | inhibition
24 | Fc1ccc(COc2ccc(-c3nnco3)cc2)cc1 | 4.75%
25 | Cc1ccc(OC(=O)c2nn(-c3ccccc3)nc2C)c([N+](=O)[O-])n1 | -1.37%
26 | N#Cc1c(N)nc2c3c1NC(O)(c1ccccc1)C(C#N)C3c1cc(Cl)ccc1O2 (stereo unspecified) | -25.9%
27 | NNC(=O)c1csc(-c2ccc(C(F)(F)F)cn2)n1 | 4.74%
28 | COC(=O)c1sc(SC)c(-c2ccn[nH]2)c1C | 2.07%
29 | O=C(Nn1cnnc1)c1cccs1 | 5.13%
30 | COC(=O)c1ccccc1-c1c2ccc(=O)cc-2oc2cc(O)ccc12 | 61.2% (active)
31 | CC(=O)Nc1cccc([N+](=O)[O-])c1 | 2.8%
32 | OC(c1ccncc1)c1c[nH]c2ccccc12 (stereo unspecified) | -0.868%
33 | CN(NS(=O)(=O)CS(C)(=O)=O)c1ncccc1[N+](=O)[O-] | 5.17%
34 | CCOC(=O)C1=C(C)NC(=O)NC1c1ccc(-c2cccc([N+](=O)[O-])c2)o1 (stereo unspecified) | -24.2%
35 | OC1(C#Cc2ccccc2)CCN(Cc2ccccc2)CC1 | 4.15%
36 | NNC(=O)c1ccc(Cl)cc1Cl | 15.5%
37 | O/N=C(\c1ccccc1)c1ccccn1 | 1.61%
38 | FC(F)(F)c1ccc(Cl)c(NC(=S)NN=C2CCCCCC2)c1 | 0.88%
39 | NC(=O)c1ccccc1OCCOc1ccccc1C(N)=O | -1.29%
40 | CC(=O)N1C=CC(c2c[nH]c3ccccc23)C=C1 | -3.18%
41 | CCOC(=O)c1c(N/N=C\c2ccccc2O)n[nH]c1C | 7.03%
42 | Clc1ccc(-c2csc(-c3cnccn3)n2)s1 | -1.61%
43 | O=C(Nc1ccccc1-c1ccccc1)c1cccs1 | -1.11%
44 | Cn1cnc([N+](=O)[O-])c1N1CCN(C(c2ccccc2)c2ccccc2)CC1 | 0.986%
45 | O=[N+]([O-])c1ccc(C2CC2(Br)Br)cc1 (stereo unspecified) | 0.49%
46 | O=C(O)c1onc2ccccc12 | -2.58%

Row | Structure (SMILES) | inhibition
47 | O=C(O)CCc1cccnc1 | 5.03%
48 | O=C1CC(c2ccccc2)C(=O)N1Cc1cccs1 (stereo unspecified) | -0.212%
49 | NC(=O)C1CCN(CC(O)CSc2ccc(F)cc2)CC1 (stereo unspecified) | 0.714%
50 | O=C(NNc1ccccc1C(F)(F)F)NS(=O)(=O)c1ccc(Cl)cc1 | 5.25%
51 | NNC(=O)CSc1nnc(-c2ccccc2)n1-c1ccccc1 | 3.4%
52 | C/C(=N\NC(N)=S)c1cc2cc(Cl)ccc2o1 | -1.43%
53 | Nc1ccccc1SCc1cc([N+](=O)[O-])cc2c1OCOC2 | 5.44%
54 | CC1(NC(=O)OCc2ccccc2)CC1NC(=O)OCc1ccccc1 (stereo unspecified) | -1.61%
55 | Cc1cc2nc(C)c(C)nc2cc1C | -1.82%
56 | Cn1c(=O)c(C#N)cn(-c2ccccc2)c1=O | 2.81%
57 | OC(CN1CCN(c2ccc(C(F)(F)F)cn2)CC1)c1ccc2c(c1)OCCO2 (stereo unspecified) | -3.57%
58 | O=C1Nc2ccccc2C12NNC(=S)NN2 | 65.2% (active)
59 | NC(CC(=O)O)c1ccccc1 (stereo unspecified) | 6.22%
60 | CSc1nc(N)nc2nc[nH]c12 | -1.11%
61 | O=C(NCc1cccnc1)c1cnc2ccccc2n1 | 3.18%
62 | Cn1c(CN2C(=O)CSc3ccc(C(F)(F)F)cc32)nnc1SCC(=O)c1ccccc1 | 5.25%
63 | COc1cc(NC(=O)COc2cc(Cl)c(Cl)cc2Cl)cc(OC)c1OC | -4.1%
64 | O=S(=O)(Nc1ccc2[nH]ccc2c1)c1cccs1 | 3.17%
65 | CSC(=Nc1ccccc1C(F)(F)F)N1CCCC1 | -2.33%
66 | N#Cc1c(-c2cccs2)oc(-n2cccc2)c1-c1cc(Br)cs1 | -56.1%
67 | CCOC(=O)C(O)(NC(=O)Nc1ccccc1)C(F)(F)F (stereo unspecified) | 6.03%
68 | COC(=O)c1cc(S(=O)(=O)NCc2csc(-c3cccs3)n2)oc1C | -1.1%
69 | O=c1[nH]/c(=C/c2ccc(OC(F)(F)F)cc2)c(=O)[nH]/c1=C/c1ccc(OC(F)(F)F)cc1 | -0.938%

Row | Structure (SMILES) | inhibition
70 | N#Cc1c(C(F)(F)F)cc(-c2cccs2)nc1N1CCCCC1 | -3.16%
71 | O=C(O)CSC(SCC(=O)O)c1ccc2c(c1)OCO2 | -0.753%
72 | O/N=C/c1ccc(F)c(Cl)c1 | 2.78%
73 | CCOC(=O)C(NC(=O)Nc1ccccc1)(Nc1ccccc1OC)C(F)(F)F (stereo unspecified) | -0.9%
74 | O=C(/C(=N\N=C\c1ccc2c(c1)OCO2)c1ccccc1)c1ccccc1 | 4.75%
75 | O=S(=O)(Oc1cccc(C(F)(F)F)c1)c1cc(S(=O)(=O)c2ccccc2)cs1 | -3.1%
76 | NC(=NC(=O)CCn1c(=O)oc2ccccc21)c1cc(Cl)cc(Cl)c1 | -1.92%
77 | CN(Cc1nnc(-c2ccc3ccccc3c2)o1)c1nnc(C(F)(F)F)s1 | 3.28%
78 | COc1ccc(/C=C(\NC(=O)c2ccccc2)C(=O)N/N=C/c2ccc3c(c2)OCO3)cc1 | -5.56%
79 | O=C(O)c1ccccc1/C=N/Nc1cc(Cl)ccc1Cl | 6.19%
80 | CSc1nc2c(c(/C=C/c3ccccc3)c1C#N)CCC2 | 0.0789%
81 | Cc1cc(C)n(/N=c2\sc(-c3ccccc3)cn2C2CC3C=CC2C3)c(=O)c1C#N (stereo unspecified) | 1.38%
82 | CCOC(=O)c1c(C)nn(-c2ncccc2NC(=O)Nc2cccc(Cl)c2Cl)c1C | 37.4% (active)
83 | O=C1c2cc(S(=O)(=O)Oc3ccccc3)ccc2-c2ccc(S(=O)(=O)Oc3ccccc3)cc21 | 5.56%
84 | Clc1ccc(C2=NN(Cc3ccccc3)CC2)s1 | 2.04%
85 | CN1CCCCC(C2=C(Cl)C(=O)CCC2)C1=O (stereo unspecified) | 3.98%
86 | CCCCCCCCCCCCCC#CC(O)C(N)CO (stereo unspecified) | -4.1%
87 | CCOC(=O)NC(=O)/C(=C/NCc1cccs1)C(=O)OCC | 0.233%
88 | CSc1nccc(-c2ccc(S(=O)(=O)n3nc(C)c(Br)c3C)s2)n1 | -1.68%
89 | Cc1nc(C)c(-c2ccnc(-c3ccc(Cl)cc3)n2)s1 | 4.12%
90 | N#Cc1nccnc1N1CCN(c2ccccc2)CC1 | 1.69%
91 | Cc1c(-c2cnc(NC(=O)c3ccccc3)s2)sc2ccc(Cl)cc12 | -9.03%
92 | CC(C)CC(NC(=O)OC(C)(C)C)C(=O)OCc1ccc(CC(=O)O)cc1 (stereo unspecified) | -2.54%

Row | Structure (SMILES) | inhibition
93 | O=c1[nH]c2ccccc2c(=O)n1CCSc1ccc(Cl)cc1 | -0.818%
94 | CC(C)S(=O)(=O)/C(C#N)=C/c1ccccc1OC(F)(F)F | 2.58%
95 | O=C(O)c1nccnc1C(=O)O | 5.09%
96 | Cc1cccc(Cl)c1NC(=S)NCCNC(=O)OC(C)(C)C | -2.72%
97 | NC(=S)N/N=C\Cc1nnnn1-c1ccc(Cl)cc1 | 1.94%
98 | CSc1nc(N)c2ccccc2n1 | 4.47%
99 | O=C(NC(=S)Nc1nc(-c2ccc(Cl)cc2)cs1)C1CC1 | -13.9%
100 | COc1c(Br)cc(C#N)cc1Br | 7.88%
101 | COCn1nnc2ccccc21 | 0.294%
102 | CN(C)/C=C1/C(=O)NN=C1CSc1ccc(Cl)cc1 | 4.88%
103 | COc1ccc(-c2nnc(SCC(O)C(F)(F)F)n2-c2cccc(OC)c2)cc1 (stereo unspecified) | 1.14%
104 | O=S(=O)(CCN1CCC(C(F)(F)F)CC1)c1ccccc1 | 5.79%
105 | CS/C(N)=N/N=C/c1cccs1 | 1.26%
106 | O=C(Nc1ccccc1)O/N=C1/CCCc2occc21 | -1.78%
107 | N#CCSc1ccc2ccccc2c1 | 3.36%
108 | COC(=O)c1cc(OC)c(OC)cc1NC(=O)CSc1ccc(Cl)cc1 | 5.14%
109 | CCOC(=O)C(=CNc1cc(C(F)(F)F)ccc1NCc1ccccc1)C(=O)OCC | 1.63%
110 | COC(=O)c1scc(S(=O)(=O)Cc2ccco2)c1N/N=C(\C#N)S(=O)(=O)C(C)C | 7.89%
111 | O=S(=O)(NC1Cc2ccccc2C1)c1ccc(-c2csnn2)cc1 | 7.03%
